Assay outcomes from PubChem BioAssay.
uPA generation: qHTS for Inhibitors of Cell Surface uPA Generation. cell surface uPA generation assay, qHTS. Potency, µM (doses to about 38.3 µM), most hits filed as inhibitors. 0.31% of 330,000 active; active = well fitted inhibition curve with a large enough effect; inconclusive = small, poorly fitted or top-dose-only effect; inactive = no such curve, though single readings can be large or run the other way; tested in mouse RAW 264.7 cells; also: nearly all actives have a fitted effect of over 55% in size
NPC1 promoter act: qHTS Assay for NPC1 Promoter Activators. Huh7 NPC1 promoter luciferase reporter, 24 h. Potency, µM (highest dose often 9.22 µM), actives largely listed as activators. 2.4% of 320,000 active. AID 485313, 2010; also: nearly all actives have a fitted effect of over 60% in size
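Huh7 cells stably carrying NPC1 promoter–luciferase, plated in Opti-MEM with 10% FBS for 2 h, were exposed to compound in DMSO for 24 h at 37 °C; luciferase reagent was added for 10 min and luminescence read.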
ELG1 genotox: qHTS screen for small molecules that induce genotoxicity in human embryonic kidney (HEK293T) cells expressing luciferase-tagged ELG1 | HEK293T ELG1-luciferase reporter, luminescence, 16 h | Potency, µM (doses to about 46 µM), usual class: activators | 1.3% of 330,000 active; also: nearly all actives have a fitted effect of over 60% in size
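Step 1: seed 2,000 HEK293T ELG1-luciferase cells per well. Step 2: add compound or DMSO, incubate 16 hr at 37 °C. Step 3: ONE-Glo, 30 min at room temperature, read luminescence.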
FLuc counter: qHTS profiling assay for firefly luciferase inhibitor/activator using purifed enzyme and Km concentrations of substrates (counterscreen for miR-21 project) | Luciferin 4-monooxygenase (Photinus pyralis), P08659 | purified FLuc, Km substrates, luminescence inhibition | Potency, µM (highest dose often 57.5 µM), most hits filed as inhibitors | 6.9% of 360,000 active; also: nearly all actives have a fitted effect of over 55% in size
Target sequence (P08659 whole entry, looked up): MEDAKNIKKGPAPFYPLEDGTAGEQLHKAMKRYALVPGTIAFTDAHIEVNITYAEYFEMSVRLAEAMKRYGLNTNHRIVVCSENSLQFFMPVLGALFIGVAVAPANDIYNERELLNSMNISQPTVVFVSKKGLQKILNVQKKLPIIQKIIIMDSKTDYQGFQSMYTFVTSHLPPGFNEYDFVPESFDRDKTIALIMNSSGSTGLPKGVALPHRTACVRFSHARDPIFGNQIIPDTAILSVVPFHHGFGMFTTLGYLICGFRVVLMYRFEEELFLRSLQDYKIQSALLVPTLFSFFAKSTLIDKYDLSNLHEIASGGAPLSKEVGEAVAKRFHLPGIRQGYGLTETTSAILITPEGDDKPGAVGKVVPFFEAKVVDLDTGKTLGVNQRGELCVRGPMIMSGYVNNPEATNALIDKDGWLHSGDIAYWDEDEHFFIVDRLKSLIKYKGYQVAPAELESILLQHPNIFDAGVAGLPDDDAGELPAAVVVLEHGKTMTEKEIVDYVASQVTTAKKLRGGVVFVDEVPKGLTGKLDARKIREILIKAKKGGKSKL
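Biochemical qHTS of compounds, final roughly 60 µM downward over six points, against 10 nM purified firefly luciferase using Km concentrations of substrates (10 uM D-luciferin, 10 uM ATP) in Tris acetate pH 7.5 buffer; luminescence output.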
Rab9 prom act: qHTS Assay for Rab9 Promoter Activators | Huh7 Rab9 promoter-luciferase reporter, luminescence, 24 h | Potency, µM (titrated, usually from 9.22 µM), hits mostly activators | 2.8% of 320,000 active | AID 485297, 2010; also: nearly all actives have a fitted effect of over 60% in size
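Rab9 promoter-driven luciferase in stably transfected Huh7 cells; 1500 cells/well rested 2 h, exposed to compound in DMSO for 24 h at 37 °C, 5% CO2. Luminescence read 10 min after adding luciferase reagent at ambient temperature.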
SMN2 splice up: qHTS Assay for Enhancers of SMN2 Splice Variant Expression; AID 1458, 2008; 2.8% of 210,000 active; HEK293 SMN2-luciferase splicing reporter, luminescence, 30-36 h; Potency, µM (top dose mostly 46.1 µM), hits mostly activators; also: nearly all actives have a fitted effect of over 55% in size
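HEK293 cells carry an SMN2 minigene-luciferase reporter in which exon 7 inclusion puts luciferase in frame. Cells were seeded at 2000 cells/well, attached for 10-12 hours, then exposed to compounds for 30-36 hours at 37C before ONE-Glo luminescence.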
A number is an active result; - = inactive; ? = inconclusive; . = not tested or not shown; [ ] = remark or other dose. This is a sample that favours compounds with a hit; in the whole collection about 7.3% have one here. Unless noted, calls follow the shape of the dose curve; as a rule, active = well fitted curve in the direction sought with a large enough effect; inconclusive = small, poorly fitted or top-dose-only effect, or another doubt; inactive = no such curve, though single readings can be large; an effect the other way counts as inactive or inconclusive.

SMILES | uPA generation | NPC1 promoter act | ELG1 genotox | FLuc counter | Rab9 prom act | SMN2 splice up
CCCCC#Cc1ccc2c(c1)COc1c3ccccc3nn1-2 | - | 0.35µM | ? | 2.7µM | 7.1µM | .
COc1ccc2c(c1)C(=O)c1ccccc1CO2 | - | 3.98µM | ? | 6.01µM | 3.16µM | ?
CCCn1c(=N)n(CC(=O)c2cccs2)c2ccccc21 | - | - | - | - | - | -
CNC(=O)c1cc2c(s1)CCCCCC2 | . | - | - | 13µM | - | -
COc1cc(S(=O)(=O)n2c(C)nc3ccccc32)ccc1F | - | - | - | - | - | -
Cc1c(C(=O)Nc2cnccn2)oc2ccccc12 | - | - | ? | 15.1µM | - | 11.2µM
COc1ccc(OC)c(CCNC(=O)CCCc2nnc3n(C)c(=O)c4sccc4n23)c1 | - | - | - | - | - | -
O=C(c1ccc(Cl)cc1)N1CCCCC(Sc2nnc(-c3ccc4c(c3)OCO4)o2)C1=O (centres undefined) | - | ? | ? | 1.9µM | ? | -
Cc1ccc(-n2nc3ccc(NC(=O)c4ccco4)cc3n2)cc1 | - | - | 15µM | 9.5µM | ? | -
COc1cc(-c2nc(-c3ccccn3)no2)cc(OC)c1OC | - | ? | ? | ? | - | -
COCC(C)NC(=O)c1cc(-c2cccc(OC)c2)on1 (centres undefined) | - | ? | ? | ? | 2.2µM | ?
COc1cc(NC(=O)CN2c3ccccc3S(=O)(=O)c3ccccc32)cc(OC)c1 | . | . | . | - | . | .
O=C(CNC(=O)c1ccccc1F)OCc1nc2ccccc2s1 | - | - | - | 17µM | - | -
Cc1ccc(C(=O)N/N=C/c2ccc(OC(=O)c3ccccc3Cl)cc2)cn1 | - | - | - | - | - | .
CN(C)c1cccc(C(=O)Nc2cccc(F)c2)c1 | - | 2.2µM | ? | 19µM | 2.8µM | 14µM
COc1ccc(-c2oc3cc(OC(C)=O)cc(OC(C)=O)c3c(=O)c2OC)cc1 | - | . | . | . | . | .
Cc1ccc(C)n1-c1ccc(-c2nnco2)cc1 | . | - | - | - | - | -
COc1ccc(CNC(=O)CCCc2cn(C)c3ccccc23)c(OC)c1 | . | . | . | - | . | .
CC(=O)c1ccc(N2CCCCC2)c(F)c1 | - | - | - | - | - | .
COc1ccc(/C=C/C(=O)c2ccc(O)cc2)cc1COc1ccc(F)cc1 | ? | - | - | 15µM | - | .
COc1ccc(-c2nc3c(C#N)c[nH]n3c2NC2CCCCC2)c(OC)c1 | . | . | . | - | . | .
COc1cc(C)ccc1OCCn1c(-c2ccc(Cl)cc2)nc2ccccc2c1=O | . | . | . | - | . | -
CCCN(C(=O)c1coc(=O)c2ccccc12)c1ccccc1C | . | . | . | - | . | -
C/C(=N\Nc1nc2ccc(Cl)cc2o1)c1ccccc1 | - | - | - | 16.9µM | ? | .
O=C(NCCc1ccccc1)c1ccc2c(c1)OCCCO2 | - | - | ? | 0.06µM | ? | .
SMILES | uPA generation | NPC1 promoter act | ELG1 genotox | FLuc counter | Rab9 prom act | SMN2 splice up
C/C(=N\Nc1ccccc1[N+](=O)[O-])c1ccccc1O | - | - | 21µM | 5.4µM | - | .
Cc1cc(NC(=O)c2cc(-c3ccc(Cl)cc3)on2)n(-c2ccccc2)n1 | . | . | . | - | . | -
Cc1[nH]n(-c2ccccc2)c(=O)c1N=Nc1ccc(F)cc1 | - | - | ? | 2.7µM | ? | .
Cc1ccc(-c2nc(C#N)c(NCCc3ccccn3)o2)cc1 | - | 3.5µM | ? | ? | ? | ?
CC(C)(C)C1CCC(OC(=O)c2ccncc2)CC1 (centres undefined) | - | - | - | ? | - | -
CCOc1ccc2nc(SCC(=O)Nc3cc(C)on3)c(C)cc2c1 | - | - | - | - | - | .
COc1ccc(-c2cc3cc(OC)c(OC)cc3c(C)n2)cc1C | - | - | - | 17µM | - | .
CCOC(=O)COn1c(=O)c(-c2cc3ccccc3o2)[n+]([O-])c2ccccc21 | - | ? | ? | 2.4µM | 2.2µM | 14µM
O=C(COc1ccccc1Cl)Nc1ccccc1OCc1cc(=O)n2ccccc2n1 | . | . | . | 19µM | . | .
Cn1c(O)c(C=Nc2ccc(Br)cc2)sc1=O | - | ? | ? | ? | 4.47µM | 2.82µM
COc1cc(-c2noc(C3CC(=O)N(c4cc(C)ccc4C)C3)n2)cc(OC)c1OC (centres undefined) | . | . | . | - | . | .
Cc1ccc(-n2ncc3c(NCCCc4ccccc4)ncnc32)cc1C | . | . | . | - | . | .
O=C(O)c1cc(/C=N\O)ccc1OCc1ccccc1 | - | - | - | - | - | -
COc1ccc(OC)c(-c2csc(NC(=O)C3COc4ccccc4O3)n2)c1 (centres undefined) | - | - | - | - | - | -
Cc1ccc(NC(=O)CNC(=O)c2ccc(OC(F)F)cc2)cc1S(=O)(=O)N1CCCCCC1 | - | . | . | . | . | .
CCOC(=O)N1CCc2c(sc3c2c(=O)n(-c2ccc(Cl)cc2)c(=O)n3CC(C)C)C1 | . | . | . | - | . | -
CCN1CCN(c2cc(C)c3cc(NC(=O)c4ccc(C)c(C)c4)ccc3n2)CC1 | - | - | - | 21µM | -[1.84 µM] | .
O=C(CSc1nnnn1-c1ccccc1)N1N=CCC1c1ccccc1 (centres undefined) | - | - | - | 15µM | - | -
O=[N+]([O-])c1ccc(N2CCN(c3nc(-c4ccc(Cl)cc4)cs3)CC2)cc1 | - | - | - | - | - | -
Cc1ccc2nc3ccc(N4CCCC4)nn3c(=O)c2c1 | - | 2.2µM | ? | 11µM | 1.6µM | 16µM
Cc1cccc(/C=N/Nc2cc(N3CCOCC3)nc(N3CCOCC3)n2)c1 | - | - | - | - | - | -
O=C(CCc1ccccc1)Nc1ccc2c(c1)OCO2 | - | ? | ? | ? | ? | .
NNC(=O)c1cc2cc3ccccc3nc2s1 | - | - | - | 21.3µM | - | -
CCOc1ccc(S(=O)(=O)n2c(C)nc3ccccc32)cc1 | 13µM | - | - | - | - | -
N/C(=N\OC(=O)c1ccco1)c1ccccc1 | - | - | ? | 6.75µM | - | 22.4µM
SMILES | uPA generation | NPC1 promoter act | ELG1 genotox | FLuc counter | Rab9 prom act | SMN2 splice up
COc1ccc(-c2c(C)c3ccc(O)c(CN4CCOCC4)c3oc2=O)cc1OC | . | . | . | - | . | .
N/C(=N\OC(=O)c1ccc(Cl)cc1[N+](=O)[O-])c1ccccn1 | - | ? | 21µM | 3.4µM | ? | .
CCC(/C=C/C(C)C1CCC2C3CCC4=CC(=O)CC[C@@]4(C)C3CC[C@@]12C)C(C)C (some centres undefined) | . | . | . | . | . | -
Cc1ccccc1N=C1SCCN1C(=O)CN1C(=O)NC2(CCCC2)C1=O | - | - | - | - | - | .
NC(=O)c1ccc(NC(=O)COC(=O)/C=C/c2ccc3c(c2)OCO3)cc1 | - | - | - | 12µM | - | .
Cc1cccc(C)c1OCc1cc(C(=O)N2CC3C[C@@H]4CC2C[C@H](C3)C4)no1 | - | 2µM | - | ? | 1.58µM | .
COc1ccc(-c2nnc(-c3cc4ccccc4oc3=O)o2)cc1 | - | - | - | - | - | ?
Cc1ccc(-n2c3c(cc(-c4nc(-c5ccc(Cl)cc5)cs4)c2=O)C(=O)CC(C)(C)C3)cc1C | . | . | . | - | . | -
